# Where “and” joins values, the source holds several entries; their conditions need not be identical. Identical values can stand only once. Records with an inconclusive call do not appear. Calls of active or inactive are those of the source. Unless noted, cut-off not given; nearly all actives show AC50 up to about 26 µM.
# Tests used:
# [1] = viability loss in pontine glioma line – cell-based, SU-DIPG-XVII, MIPE5.0, CellTiter-Glo, qHTS, dose response (AID 1347060); conditions: CellTiter-Glo ATP luminescence;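 on AC50: cells exposed to compound for 48 hours before viability readout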
# [2] = viability loss in pontine glioma line – cell-based, JHH-DIPG-1, MIPE4.0, CellTiter-Glo, qHTS, dose response (AID 1347062; cut-off not given, nearly all actives have AC50 up to about 27 µM;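 on AC50: cells exposed to compound for two days before readout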); conditions: JHH-DIPG-1 viability, CellTiter-Glo ATP luminescence
# [3] = viability loss in pontine glioma line – cell-based, SU-DIPG-XIII, MIPE5.0, CellTiter-Glo, qHTS, dose response (AID 1347064; cut-off not given, nearly all actives have AC50 up to about 23 µM;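 on AC50: cells exposed to compound for 48 hours before the viability read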); conditions: CellTiter-Glo ATP luminescence
# [4] = viability loss in pontine glioma line – cell-based, SU-DIPG-XXV, MIPE5.0, CellTiter-Glo, qHTS, dose response (AID 1347065); conditions: CellTiter-Glo ATP luminescence;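 further: cells exposed to compound for 48 hours before ATP readout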
# [5] = growth inhibition of DIPG cells – cell-based, MIPE4.0 library, CellTiter-Glo luminescence, qHTS (AID 1347066; cut-off not given, nearly all actives have AC50 up to about 30 µM;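 further: cells exposed to compound for 48 hours before readout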); conditions: SU-DIPG-VI viability, CellTiter-Glo ATP luminescence
# [6] = JHH-DIPG-1 glioma cell viability, MIPE5.0 library, CellTiter-Glo luminescence, qHTS (AID 1347067); conditions: JHH-DIPG-1 glioma viability, CellTiter-Glo ATP luminescence;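 further: cells exposed to compound for 48 hours before readout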
# [7] = growth inhibition of DIPG cells – cell-based, MIPE5.0 library, qHTS (AID 1347068; cut-off not given, nearly all actives have IC50 up to about 30 µM;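 on IC50: cells exposed to compound for 48 hours before viability readout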); conditions: SU-DIPG-XXV viability
# [8] = P. berghei load reduction in hepatocytes – cell-based, HepG2, luciferase luminescence, HepG2 viability, primary screen (AID 624349; in the data active means parasite load remaining mostly below about 12%, no sharp cut-off; inactive means mostly above about 10%;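 further: 100% = mean of DMSO negative control wells on the same plate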); conditions: P. berghei liver stage in HepG2, luciferase luminescence, concentration not given here; parasite load remaining: stronger effect = lower value; viability: measured here: HepG2 viability without parasites
# [9] = signal quenchers or enhancers, Cy5 substrate/SSB – biochemical, NIH Clinical Collection, E. coli SSB, artefact control for HCV NS3 helicase inhibitor project (AID 743268; call rule not given here); conditions: Cy5-oligo bound E. coli SSB, fluorescence interference
# [10] = test system: Hepatitis C virus NS3 helicase; assay: blockers of NS3h binding to DNA – biochemical, fluorescence polarization, NIH Clinical Collection, primary screen (AID 743270; call rule not given here); conditions: NS3 helicase binding to Cy5-dT15 DNA, stronger effect = higher value, concentration not given here
# [11] = molecular target: Single-stranded DNA-binding protein (Escherichia coli (strain K12)) (UniProt P0AGE0); assay: SSB-ssDNA binding inhibitors – biochemical, fluorescence polarization, NIH Clinical Collection, counter-screen for HCV NS3 helicase inhibitor project (AID 743271; in the data active means inhibition above about 28%); conditions: E. coli SSB-DNA binding, stronger effect = higher value, concentration not given here
# [12] = compounds distorting NS3 helicase fluorescence signal – biochemical, NIH Clinical Collection, artefact control for HCV NS3 helicase inhibitor project (AID 743272; call rule not given here;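 further: HCV NS3 helicase with a Cy5 labelled single stranded DNA probe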); conditions: fluorescence interference counterscreen, HCV NS3 helicase assay; stronger effect = lower value
# [13] = viability loss in pontine glioma line – cell-based, SU-DIPG-IV, MIPE4.0, CellTiter-Glo, qHTS, dose response (AID 1347063; cut-off not given, nearly all actives have AC50 up to about 30 µM;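 further: compound exposure lasted 48 hours before the viability readout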); conditions: CellTiter-Glo ATP luminescence
# [14] = viability loss with induced miR-34 in A549 – imaging, A549 dox-inducible miR-34, nuclei and caspase counts, primary screen (AID 1347080;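 active means compounds whose cell count with miR-34 switched on is under 0.7 times the count with it off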); conditions: A549 miR-34 inducible, Hoechst nuclei count, 48 h
# [15] = MELAS cybrid and Rieske KO viability enhancers – cell-based, MELAS cybrids, Rieske KO mouse fibroblasts, CellTiter-Glo, primary screen (AID 1508586;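 active means mean z-score across replicates of 1.96 or higher in either the MELAS or the Rieske mutant cell line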;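 further: z relative to plate mean and SD of compound and empty wells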); conditions: low glucose
# [16] = galactose survival enhancers in mitochondrial complex I cybrids – cell-based, galactose medium, ATP luminescence, primary screen (AID 1645843;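 active means z-score of at least 1.8 in each of two replicates, scored against plate mean and spread of sample wells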;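 further: positive z means more ATP and so rescue of galactose-driven cybrid death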); conditions: complex I mutant cybrid cells, 72 h, stronger effect = higher value
# [17] = molecular target: NAD(+) hydrolase SARM1 (Homo sapiens) (UniProt Q6SZW1); assay: blocking NAD cleavage by SARM1 SAM-TIR – cell lysate, NAD-Glo luminescence (AID 1508614;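 active means compound whose remaining NAD level is above about 45 nM, limit read from the data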); conditions: SAM-TIR HEK293T lysate NADase, at 1 µM, stronger effect = higher value
# Sequence of NAD(+) hydrolase SARM1 (Homo sapiens) (Q6SZW1 whole entry, looked up): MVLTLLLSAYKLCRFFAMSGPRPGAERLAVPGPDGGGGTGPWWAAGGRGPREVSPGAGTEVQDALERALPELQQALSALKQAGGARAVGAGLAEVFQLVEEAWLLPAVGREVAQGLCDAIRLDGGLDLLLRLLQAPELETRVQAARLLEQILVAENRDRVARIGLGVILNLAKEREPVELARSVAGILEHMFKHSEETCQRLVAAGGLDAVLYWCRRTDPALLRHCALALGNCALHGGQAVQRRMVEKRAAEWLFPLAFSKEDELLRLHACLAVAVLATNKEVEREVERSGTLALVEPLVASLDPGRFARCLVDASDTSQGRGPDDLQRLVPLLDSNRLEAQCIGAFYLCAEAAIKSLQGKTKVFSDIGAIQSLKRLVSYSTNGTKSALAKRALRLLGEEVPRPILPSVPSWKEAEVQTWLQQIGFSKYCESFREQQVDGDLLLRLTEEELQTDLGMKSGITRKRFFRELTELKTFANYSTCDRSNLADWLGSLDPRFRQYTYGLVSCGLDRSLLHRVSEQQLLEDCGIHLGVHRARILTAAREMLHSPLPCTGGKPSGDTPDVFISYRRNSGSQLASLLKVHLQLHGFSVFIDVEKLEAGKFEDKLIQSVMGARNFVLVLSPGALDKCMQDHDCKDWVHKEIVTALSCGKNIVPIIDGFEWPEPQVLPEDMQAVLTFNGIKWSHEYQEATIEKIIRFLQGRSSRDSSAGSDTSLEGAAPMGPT
# [18] = viability loss in pontine glioma line – cell-based, SU-DIPG-XIII, MIPE4.0, CellTiter-Glo, qHTS, dose response (AID 1347061; cut-off not given, nearly all actives have AC50 up to about 37 µM;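 further: cells exposed to compound for 48 hours before readout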); conditions: CellTiter-Glo ATP luminescence
# [19] = measured here: relative caspase fold change +Dox/-Dox
# [20] = measured here: total cells with miR-34 induction, stronger effect = lower value
# [21] = measured here: total cells without miR-34 induction
# [22] = MELAS cybrid survival, CellTiter-Glo 48 h, stronger effect = higher value
# [23] = Rieske KO mouse fibroblast survival, CellTiter-Glo 72 h
# [24] = stronger effect = lower value, cell number ratio, induced over uninduced
compound,measurement,setting,value
O=C(Nc1ccncc1)C(=O)c1cn(Cc2ccc(Cl)cc2)c2ccccc12,AC50,[1],0.295 µM (active)
same,AC50,[2],0.296 µM (active)
same,AC50,[3],1.66 µM (active)
same,AC50,[4],0.148 µM (active)
same,outcome,[5],inactive
same,AC50,[6],0.417 µM (active)
same,IC50,[7],0.372 µM (active)
C[C@]12Cc3cn[nH]c3C[C@@H]1CC[C@@H]1[C@@H]2CC[C@@]2(C)[C@H]1CC[C@]2(C)O,parasite load remaining,[8],50.6% (inactive) and 13.2% (inactive)
same,viability,[8],69.5% and 91.5%
same,fluorescence ratio,[9],0.94 (inactive)
same,inhibition,[10],-1.97% (inactive)
same,inhibition,[11],-2.76% (inactive)
same,fluorescence ratio,[12],0.96 (inactive)
same,outcome,[1],inactive
same,outcome,[13],inactive
same,outcome,[3],inactive
same,outcome,[4],inactive
same,outcome,[5],inactive
same,outcome,[6],inactive
same,outcome,[7],inactive
same,fold change,[14]; stronger effect = lower value,0.887 (inactive)
same,fold change,[14]; [19],2.02
same,cell count,[14]; [20],8690
same,cell count,[14]; [21],9800
same,z-score,[15]; [22],0.697 (inactive) and -0.417 (inactive)
same,z-score,[15]; [23],-0.0861 and -1.23
same,z-score,[16],-0.265 (inactive)
O=S(=O)(F)Cc1ccccc1,outcome,[1],inactive
same,outcome,[2],inactive
same,outcome,[13],inactive
same,outcome,[3],inactive
same,outcome,[4],inactive
same,outcome,[5],inactive
same,outcome,[6],inactive
same,outcome,[7],inactive
same,fold change,[14]; [24],0.924 (inactive)
same,fold change,[14]; [19],0.551
same,cell count,[14]; [20],9940
same,cell count,[14]; [21],10800
same,z-score,[15]; [22],-0.358 (inactive)
same,z-score,[15]; [23],0.553
Cn1c(CCCCCCC(=O)NO)nc2cc(N(CCCl)CCCl)ccc21,AC50,[1],9.34 µM (active)
same,AC50,[6],9.34 µM (active)
same,outcome,[7],inactive
C[C@]12CC[C@H]3[C@@H](CC[C@@]45O[C@@H]4C(O)=C(C#N)C[C@]35C)[C@@H]1CC[C@@H]2O,AC50,[1],29.5 µM (active)
same,outcome,[2],inactive
same,AC50,[3],20.9 µM (active)
same,AC50,[4],20.9 µM (active)
same,outcome,[5],inactive
same,outcome,[7],inactive
same,remaining NAD,[17],10 nM (inactive)
COC(=O)[C@@]12OC[C@]34[C@H]([C@@H](O)[C@@H]1O)[C@@]1(C)CC(=O)C(O)=C(C)[C@@H]1C[C@H]3OC(=O)[C@H](OC(=O)/C=C(\C)C(C)C)[C@@H]24,AC50,[1],0.0295 µM (active)
same,AC50,[3],0.059 µM (active)
same,AC50,[4],0.0105 µM (active)
same,AC50,[6],0.0525 µM (active)
same,IC50,[7],5.9 µM (active)
COC[C@H]1OC(=O)c2coc3c2[C@@]1(C)C1=C(C3=O)[C@@H]2CC[C@H](O)[C@@]2(C)C[C@H]1OC(C)=O,AC50,[18],16.6 µM (active)
same,AC50,[13],1.18 µM (active)
same,AC50,[3],9.34 µM (active)
same,AC50,[4],1.66 µM (active)
same,AC50,[5],14.8 µM (active)
same,AC50,[6],5.9 µM (active)
same,outcome,[7],inactive
C1=C2CCCN[C@H]2[C@@H]2C[C@H]1[C@H]1CCCCN1C2,outcome,[18],inactive
same,outcome,[2],inactive
same,outcome,[13],inactive
same,outcome,[5],inactive
same,fold change,[14]; [24],0.948 (inactive)
same,fold change,[14]; [19],1.03
same,cell count,[14]; [20],10000
same,cell count,[14]; [21],10600
same,z-score,[15]; [22],-0.38 (inactive)
same,z-score,[15]; [23],0.546
C[C@H]1[C@@H](CC(C[C@H]2O[C@@H]3O[C@]4(C)CC[C@H]5[C@H](C)CC[C@@H]([C@H]2C)[C@@]35OO4)CS(=O)(=O)c2ccc(COC(=O)N(C)C)cc2)O[C@@H]2O[C@]3(C)CC[C@H]4[C@H](C)CC[C@@H]1[C@@]24OO3 (stereo partly drawn),AC50,[13],0.209 µM (active)
CCC(=O)OC1CCC2C3CCC4=CC(=O)CC[C@@]4(C)C3CC[C@]12C (stereo partly drawn),outcome,[2],inactive
same,outcome,[13],inactive
same,outcome,[5],inactive
CN1CCN(c2ccc([N+](=O)[O-])c3no[n+]([O-])c23)CC1,AC50,[2],23.5 µM (active)
same,AC50,[13],16.6 µM (active)
same,AC50,[3],16.6 µM (active)
same,AC50,[4],18.6 µM (active)
same,AC50,[6],23.5 µM (active)
same,outcome,[7],inactive

# Reference: PubChem BioAssay
